The source of these data is article PMC11006913.

Test [1] has as its target NKX3-2 (Homo sapiens, UniProt P78367 192-278, P234S). Put plainly: PBM; 200 nM protein, PBS. The settings on record: dsDNA, one strand shown.
Test [2] addresses NKX3-2 (Homo sapiens, UniProt P78367 192-278). Description: PBM; 200 nM protein, PBS. The note with it: dsDNA, one strand shown.

Sequence of NKX3-2 (Homo sapiens, UniProt P78367 192-278, P234S) (P78367 192-278 P234S): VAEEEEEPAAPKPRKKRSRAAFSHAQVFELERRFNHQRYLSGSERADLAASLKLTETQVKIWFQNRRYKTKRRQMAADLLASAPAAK
Sequence of NKX3-2 (Homo sapiens, UniProt P78367 192-278) (P78367 192-278): as the sequence (P78367 192-278 P234S) above, with S43P counted along it

Consider CCCCGCAA, for which the binding signal with NKX3-2 [1] is 10.7 upbm affinity estimate (log intensity, higher = more binding, comparable within an allelic series); with NKX3-2 [2], 10.7 upbm affinity estimate (log intensity, higher = more binding, comparable within an allelic series).

Turning to CGGGTTAG, the binding signal with NKX3-2 [1] is 10.5 upbm affinity estimate (log intensity, higher = more binding, comparable within an allelic series); with NKX3-2 [2], 10.5 upbm affinity estimate (log intensity, higher = more binding, comparable within an allelic series).

GCCGGCGC: the binding signal with NKX3-2 [1] is 10.3 upbm affinity estimate (log intensity, higher = more binding, comparable within an allelic series); with NKX3-2 [2] it was 10.3 upbm affinity estimate (log intensity, higher = more binding, comparable within an allelic series).

Turning to CCAGACCA, the binding signal with NKX3-2 [1] is 10.6 upbm affinity estimate (log intensity, higher = more binding, comparable within an allelic series); with NKX3-2 [2], 10.5 upbm affinity estimate (log intensity, higher = more binding, comparable within an allelic series).

Take AAAGTGGG: the binding signal is 12.4 upbm affinity estimate (log intensity, higher = more binding, comparable within an allelic series) with NKX3-2 [1] and 12.6 upbm affinity estimate (log intensity, higher = more binding, comparable within an allelic series) with NKX3-2 [2].

In the case of ATCCGAGC, the binding signal with NKX3-2 [1] was 10.6 upbm affinity estimate (log intensity, higher = more binding, comparable within an allelic series); with NKX3-2 [2], 10.6 upbm affinity estimate (log intensity, higher = more binding, comparable within an allelic series).

GGTCAAAC: the binding signal with NKX3-2 [1] was 10.5 upbm affinity estimate (log intensity, higher = more binding, comparable within an allelic series); with NKX3-2 [2], 10.5 upbm affinity estimate (log intensity, higher = more binding, comparable within an allelic series).

Take ACCAACGC: the binding signal was 10.7 upbm affinity estimate (log intensity, higher = more binding, comparable within an allelic series) with NKX3-2 [1] and 10.7 upbm affinity estimate (log intensity, higher = more binding, comparable within an allelic series) in the test with NKX3-2 [2].

As to CCCACTTC, the binding signal is 12.7 upbm affinity estimate (log intensity, higher = more binding, comparable within an allelic series) with NKX3-2 [1] and 12.8 upbm affinity estimate (log intensity, higher = more binding, comparable within an allelic series) in the test with NKX3-2 [2].

Consider ACTTACTG, for which the binding signal was 11.6 upbm affinity estimate (log intensity, higher = more binding, comparable within an allelic series) with NKX3-2 [1] and 11.7 upbm affinity estimate (log intensity, higher = more binding, comparable within an allelic series) in the test with NKX3-2 [2].

Regarding CCACTTCC, the binding signal in the test with NKX3-2 [1] is 12.6 upbm affinity estimate (log intensity, higher = more binding, comparable within an allelic series); in the test with NKX3-2 [2] it was 12.7 upbm affinity estimate (log intensity, higher = more binding, comparable within an allelic series).

For the sequence TCTGGGCA, the binding signal was 10.6 upbm affinity estimate (log intensity, higher = more binding, comparable within an allelic series) with NKX3-2 [1] and 10.6 upbm affinity estimate (log intensity, higher = more binding, comparable within an allelic series) with NKX3-2 [2].

GACGAACC: the binding signal was 10.6 upbm affinity estimate (log intensity, higher = more binding, comparable within an allelic series) with NKX3-2 [1] and 10.5 upbm affinity estimate (log intensity, higher = more binding, comparable within an allelic series) in the test with NKX3-2 [2].

On to CTGCCGCA, for which the binding signal with NKX3-2 [1] was 10.7 upbm affinity estimate (log intensity, higher = more binding, comparable within an allelic series); in the test with NKX3-2 [2] it was 10.6 upbm affinity estimate (log intensity, higher = more binding, comparable within an allelic series).

With AGTGGAGA, the binding signal is 11.7 upbm affinity estimate (log intensity, higher = more binding, comparable within an allelic series) in the test with NKX3-2 [1] and 11.7 upbm affinity estimate (log intensity, higher = more binding, comparable within an allelic series) in the test with NKX3-2 [2].

For the sequence CAAAGTGG, the binding signal with NKX3-2 [1] is 12.8 upbm affinity estimate (log intensity, higher = more binding, comparable within an allelic series); in the test with NKX3-2 [2] it was 12.9 upbm affinity estimate (log intensity, higher = more binding, comparable within an allelic series).

With GCACCCAA, the binding signal in the test with NKX3-2 [1] was 10.6 upbm affinity estimate (log intensity, higher = more binding, comparable within an allelic series); with NKX3-2 [2], 10.6 upbm affinity estimate (log intensity, higher = more binding, comparable within an allelic series).

As for CTCTTGCC, the binding signal was 11.4 upbm affinity estimate (log intensity, higher = more binding, comparable within an allelic series) with NKX3-2 [1] and 11.5 upbm affinity estimate (log intensity, higher = more binding, comparable within an allelic series) with NKX3-2 [2].

Consider TAAGAACA, for which the binding signal was 11.4 upbm affinity estimate (log intensity, higher = more binding, comparable within an allelic series) in the test with NKX3-2 [1] and 11.5 upbm affinity estimate (log intensity, higher = more binding, comparable within an allelic series) in the test with NKX3-2 [2].

In the case of GAGCTAGC, the binding signal in the test with NKX3-2 [1] was 10.7 upbm affinity estimate (log intensity, higher = more binding, comparable within an allelic series); with NKX3-2 [2], 10.7 upbm affinity estimate (log intensity, higher = more binding, comparable within an allelic series).

Turning to CGGCTGGC, the binding signal with NKX3-2 [1] is 10.4 upbm affinity estimate (log intensity, higher = more binding, comparable within an allelic series); in the test with NKX3-2 [2], 10.4 upbm affinity estimate (log intensity, higher = more binding, comparable within an allelic series).

On to CGAGTGCA, for which the binding signal was 11.7 upbm affinity estimate (log intensity, higher = more binding, comparable within an allelic series) with NKX3-2 [1] and 11.8 upbm affinity estimate (log intensity, higher = more binding, comparable within an allelic series) with NKX3-2 [2].

Regarding AAGGGCCT, the binding signal with NKX3-2 [1] is 11.9 upbm affinity estimate (log intensity, higher = more binding, comparable within an allelic series); with NKX3-2 [2] it was 12 upbm affinity estimate (log intensity, higher = more binding, comparable within an allelic series).

Turning to AGAAGTGG, the binding signal is 12.5 upbm affinity estimate (log intensity, higher = more binding, comparable within an allelic series) with NKX3-2 [1] and 12.7 upbm affinity estimate (log intensity, higher = more binding, comparable within an allelic series) in the test with NKX3-2 [2].

Consider AAGCCGCC, for which the binding signal is 10.7 upbm affinity estimate (log intensity, higher = more binding, comparable within an allelic series) in the test with NKX3-2 [1] and 10.7 upbm affinity estimate (log intensity, higher = more binding, comparable within an allelic series) with NKX3-2 [2].

Regarding GAAGTGGC, the binding signal in the test with NKX3-2 [1] was 12.7 upbm affinity estimate (log intensity, higher = more binding, comparable within an allelic series); in the test with NKX3-2 [2], 12.8 upbm affinity estimate (log intensity, higher = more binding, comparable within an allelic series).

Consider CTGCATCC, for which the binding signal is 10.6 upbm affinity estimate (log intensity, higher = more binding, comparable within an allelic series) with NKX3-2 [1] and 10.7 upbm affinity estimate (log intensity, higher = more binding, comparable within an allelic series) in the test with NKX3-2 [2].

Regarding CAAACCAG, the binding signal with NKX3-2 [1] was 10.6 upbm affinity estimate (log intensity, higher = more binding, comparable within an allelic series); with NKX3-2 [2], 10.7 upbm affinity estimate (log intensity, higher = more binding, comparable within an allelic series).

Regarding GAGTAGAC, the binding signal is 11.6 upbm affinity estimate (log intensity, higher = more binding, comparable within an allelic series) with NKX3-2 [1] and 11.6 upbm affinity estimate (log intensity, higher = more binding, comparable within an allelic series) in the test with NKX3-2 [2].

AACGCCGG: the binding signal in the test with NKX3-2 [1] is 10.6 upbm affinity estimate (log intensity, higher = more binding, comparable within an allelic series); in the test with NKX3-2 [2], 10.6 upbm affinity estimate (log intensity, higher = more binding, comparable within an allelic series).
